Results: ChEMBL document CHEMBL3433997, “St. Jude Leishmania screening dataset” (2016)

Legend:
Assay type in all cases: functional
[1] = molecular target: Solute carrier family 2, facilitated glucose transporter member 1 (Homo sapiens) (UniProt P11166); experiment: ST_JUDE_LEISH: Cytotoxicity at 2uM final concentration against transgenic Leishmania Mexicana promastigotes LmGLUT1 that are glucose transport deficient and complemented with the human glucose transporter GLUT1. Activity is measured by DNA content using SYBR green in vitro
Sequence of Solute carrier family 2, facilitated glucose transporter member 1 (Homo sapiens) (P11166 whole entry): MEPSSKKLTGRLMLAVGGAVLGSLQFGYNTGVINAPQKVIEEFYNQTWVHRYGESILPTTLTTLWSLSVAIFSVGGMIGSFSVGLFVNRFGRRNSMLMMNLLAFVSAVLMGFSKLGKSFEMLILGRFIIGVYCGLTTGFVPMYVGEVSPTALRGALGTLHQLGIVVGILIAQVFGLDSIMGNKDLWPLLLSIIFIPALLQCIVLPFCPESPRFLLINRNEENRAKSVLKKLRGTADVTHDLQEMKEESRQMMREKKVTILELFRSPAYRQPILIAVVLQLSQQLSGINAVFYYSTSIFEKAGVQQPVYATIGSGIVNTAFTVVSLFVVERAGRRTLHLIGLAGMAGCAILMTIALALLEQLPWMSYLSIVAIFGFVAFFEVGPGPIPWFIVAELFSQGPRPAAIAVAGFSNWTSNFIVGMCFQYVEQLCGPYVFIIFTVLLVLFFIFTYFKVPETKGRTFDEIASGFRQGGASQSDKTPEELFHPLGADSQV

[2] = molecular target: Hexose transporter 1 (Plasmodium falciparum) (UniProt O97467); experiment: ST_JUDE_LEISH: Cytotoxicity at 2uM final concentration against transgenic Leishmania Mexicana promastigotes LmPfHT that are glucose transport deficient and complemented with the Plasmodium falciparum hexose transporter. Activity is measured by DNA content using SYBR green in vitro
[3] = molecular target: Glucose transporter (Leishmania mexicana) (UniProt O61059); experiment: ST_JUDE_LEISH: Cytotoxicity at 2uM final concentration against transgenic Leishmania Mexicana promastigotes LmGT2 that are glucose transport deficient and complemented with the L. Mexicana glucose transporter 2. Activity is measured by DNA content using SYBR green in vitro

Structure (SMILES): CCN(CC)CCNC(=O)c1ccc(Nc2ncc([N+](=O)[O-])c(Nc3ccccc3OC)n2)cc1
- inhibition [1]: 4.77%
- inhibition [2]: 4.91%
- inhibition [3]: 3.73%

Structure (SMILES): COc1ccc(-c2cccc(NC(=O)c3cccc(Cl)c3)c2)cc1CN1CCNCC1
- inhibition [1]: 2.8%
- inhibition [2]: 2.6%
- inhibition [3]: -0.77%

Structure (SMILES): c1ccc(Cn2nnnc2-c2cccc(Nc3ccnc4cc(-c5nccs5)ccc34)c2)cc1
- inhibition [1]: 1.8%
- inhibition [2]: 2.17%
- inhibition [3]: 1.96%

Structure (SMILES): COc1ccc(CNCC2CCC(CNCCc3ccccc3)CC2)cc1Cl (centres undefined)
- inhibition [1]: 1.1%
- inhibition [2]: 2.42%
- inhibition [3]: 2.3%

Structure (SMILES): CC1CN(Cc2cccc(F)c2)CCN1c1ccc(NC(=O)c2cccs2)cc1 (centres undefined)
- inhibition [1]: -0.87%
- inhibition [2]: -1.57%
- inhibition [3]: -2.09%

Structure (SMILES): c1csc(-c2nc(N3CCCC3)ncc2-c2ccsc2)n1
- inhibition [1]: 0.85%
- inhibition [2]: -0.18%
- inhibition [3]: 1.26%

Structure (SMILES): Cc1cccc2nc(-c3cccc(-c4cccc(CNCc5ccc(S(C)(=O)=O)cc5)c4)c3)[nH]c12
- inhibition [1]: 1.64%
- inhibition [2]: 0.32%
- inhibition [3]: -0.24%

Structure (SMILES): COc1cc(NCCCNCc2cn(Cc3cc(Br)cc(Br)c3)c3ccccc23)nc2ccccc12
- inhibition [1]: 4.87%
- inhibition [2]: 1.54%
- inhibition [3]: 2.54%

Structure (SMILES): CCCc1cn2c3c(cc(C(=O)N[C@@H](Cc4ccccc4)[C@H](O)CNC4CCOCC4)cc13)N(CC)S(=O)(=O)CC2
- inhibition [1]: 1.86%
- inhibition [2]: 2.35%
- inhibition [3]: 1.03%

Structure (SMILES): O=C(/C=C/c1ccc(Cl)c(Cl)c1)NCC[C@@H]1C[C@H]1CCN1CCC(c2c[nH]c3ccccc23)CC1
- inhibition [1]: 9.6%
- inhibition [2]: 8.4%
- inhibition [3]: 6.24%

Structure (SMILES): CC(C)CNCc1ccc(-c2ccc(CN(CCCN3CCN(C)CC3)C(=O)/C=C/c3ccccc3)cc2)cc1
- inhibition [1]: 8.73%
- inhibition [2]: 6.1%
- inhibition [3]: 3.32%

Structure (SMILES): CC1CN(c2cc(=O)n(Cc3ccc(NC(=O)Nc4ccc(-c5ccccc5)cc4)cc3)cn2)CC(C)N1 (centres undefined)
- inhibition [1]: 1.33%
- inhibition [2]: 1.47%
- inhibition [3]: -0.75%

Structure (SMILES): CCOc1ccc2c(N/N=C/c3cccc([N+](=O)[O-])c3)cc(C)nc2c1
- inhibition [1]: 5.98%
- inhibition [2]: 4.85%
- inhibition [3]: 4.14%

Structure (SMILES): Cc1cc(C)cc(OCC(O)CN(Cc2cc(Cl)cc(Cl)c2)C(=O)Nc2ccccc2Cl)c1 (centres undefined)
- inhibition [1]: 2.01%
- inhibition [2]: 1.42%
- inhibition [3]: -7.19%

Structure (SMILES): Cn1ncc2ccc(Nc3nccc(-c4ccc5c(c4)c(N)nn5C)n3)cc21
- inhibition [1]: 93.3%
- inhibition [2]: 97.5%
- inhibition [3]: 93.8%

Structure (SMILES): COC(=O)c1ccc(N2CCN(CCCCNC(=O)c3ccc(NC(=O)c4ccc(Cl)cc4)cc3)CC2)c(OC)c1
- inhibition [1]: 0.45%
- inhibition [2]: 1.46%
- inhibition [3]: 1.51%

Structure (SMILES): Cc1cc(=NN=Cc2ccccc2F)c2ccccc2[nH]1
- inhibition [1]: 1.11%
- inhibition [2]: 4.77%
- inhibition [3]: 1.44%

Structure (SMILES): CC(=O)Nc1ccc(S(=O)(=O)N2CCN(c3nc(NC4CCCC4)c4ccccc4n3)CC2)cc1
- inhibition [1]: 0.69%
- inhibition [2]: 3.35%
- inhibition [3]: 2.94%

Structure (SMILES): COCCn1c(C)nc2ccccc2c1=O
- inhibition [1]: 1.04%
- inhibition [2]: 1.69%
- inhibition [3]: -0.79%

Structure (SMILES): Cc1cccc2[nH]cc(C3CCN(CCC4CCN(C(=O)/C=C/c5ccc(Cl)c(Cl)c5)CC4)CC3)c12
- inhibition [1]: 1.19%
- inhibition [2]: -2.11%
- inhibition [3]: 2.11%

Structure (SMILES): CC(C)C1C(O)=C(c2ccc3ccccc3c2)C(=O)N1Cc1cccc(F)c1 (centres undefined)
- inhibition [1]: 6.97%
- inhibition [2]: 7.53%
- inhibition [3]: 8.55%

Structure (SMILES): C#CCNCc1ccc(-c2ccc(-c3nc4cc(C(F)(F)F)ccc4[nH]3)s2)cc1
- inhibition [1]: 0.44%
- inhibition [2]: -0.12%
- inhibition [3]: -1.09%

Structure (SMILES): Cc1cc(CNCCCCCNCc2cccc([N+](=O)[O-])c2)ccc1O
- inhibition [1]: 1.94%
- inhibition [2]: 1.39%
- inhibition [3]: 1.29%

Structure (SMILES): O=C(NCCCCN1CCC(c2c[nH]c3ccc(-c4ccccc4)cc23)CC1)c1ccc(-c2ccccc2)cc1
- inhibition [1]: 5.96%
- inhibition [2]: 4.21%
- inhibition [3]: 5.24%

Structure (SMILES): COc1cc2s/c(=N\C(=O)c3cccc([N+](=O)[O-])c3)n(C)c2cc1OC
- inhibition [1]: 9.71%
- inhibition [2]: 10.7%
- inhibition [3]: 6.9%

Structure (SMILES): Cc1ccc(NS(=O)(=O)c2ccc(-c3ccccc3)cc2)c(Cn2cnc(N3CCCNCC3)cc2=O)c1
- inhibition [1]: 4.14%
- inhibition [2]: 3.45%
- inhibition [3]: -3.65%

Structure (SMILES): COc1ccc(NC(=O)NC2CCN(CCCOc3cc(C)nc4ccccc34)CC2)cc1OC
- inhibition [1]: 0.88%
- inhibition [2]: 1.97%
- inhibition [3]: -3.5%

Structure (SMILES): CC(C)CCNC(=O)C1Cc2c([nH]c3ccc(Br)cc23)C2(CCN(CCc3ccccc3)CC2)N1 (centres undefined)
- inhibition [1]: 1.72%
- inhibition [2]: 0.42%
- inhibition [3]: 0.26%

Structure (SMILES): COC(=O)c1cccc(CNCc2cccc(-c3ccc(-c4nc5cccc(C)c5[nH]4)cc3)c2)c1
- inhibition [1]: 11.9%
- inhibition [2]: 7.9%
- inhibition [3]: 8.52%

Structure (SMILES): Oc1c(CN2CCC(Cc3ccccc3)CC2)cc(Cl)c2cccnc12
- inhibition [1]: 13.5%
- inhibition [2]: 14%
- inhibition [3]: 9.31%

Structure (SMILES): Cc1cccc(Nc2nc(N)c3ccccc3n2)c1
- inhibition [1]: 20.9%
- inhibition [2]: 16.5%
- inhibition [3]: 5.71%

Structure (SMILES): COc1ccc(-c2nc(NCc3ccccc3)c3cc(OC)c(OC)cc3n2)cc1
- inhibition [1]: 10.8%
- inhibition [2]: 12.1%
- inhibition [3]: 4.38%

Structure (SMILES): CN1CCN(CCCN(Cc2cccc(-c3cccc(CNC4CCCC4)c3)c2)C(=O)/C=C/c2ccccc2)CC1
- inhibition [1]: -1.1%
- inhibition [2]: -0.02%
- inhibition [3]: -2.44%
